Results as given in PubChem BioAssay AID2567 (National Center for Advancing Translational Sciences (NCATS), 2010).
Results filed as inconclusive are left out. Activity calls are given as the source filed them. Calls come from the whole dose curve; as a rule, active = well fitted antagonist curve with a large enough effect in the main read-out, with a control signal flat; inconclusive = small, poorly fitted or top-dose-only effect; inactive = no such curve, though single readings can be large or run the other way.

These compounds were tested against Neuropeptide S receptor (Homo sapiens) (UniProt Q6W5P4) (assay: Confirmation Concentration-Response Assay for Antagonists of the Neuropeptide S Receptor: Calcium Signal Transduction, SAR for Probe). Details: CHO-NPSR cells, NPS-induced calcium fluorescence, FDSS; series mostly up to 19.3 µM; activity change, negative = inhibition: at the top concentration.
Sequence of Neuropeptide S receptor (Homo sapiens) (Q6W5P4 whole entry, looked up): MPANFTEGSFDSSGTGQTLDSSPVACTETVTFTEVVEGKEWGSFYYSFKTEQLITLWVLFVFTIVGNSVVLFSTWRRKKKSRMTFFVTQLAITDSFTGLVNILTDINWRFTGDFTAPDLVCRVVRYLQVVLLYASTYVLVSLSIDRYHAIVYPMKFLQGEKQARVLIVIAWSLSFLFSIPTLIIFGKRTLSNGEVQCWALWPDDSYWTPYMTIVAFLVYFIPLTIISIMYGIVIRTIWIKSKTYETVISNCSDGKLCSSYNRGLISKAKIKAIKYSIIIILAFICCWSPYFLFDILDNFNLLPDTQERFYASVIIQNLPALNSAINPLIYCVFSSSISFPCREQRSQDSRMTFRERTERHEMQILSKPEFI
Procedure, shortened: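 CHO cells stably expressing human NPSR, loaded with calcium dye; compounds added, then stimulated with NPS (60 nM in stimulation reagent). Fluorescence (Ex 480, Em 520–560 nm) recorded kinetically on FDSS; AC50 from Hill fit.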

SMILES | activity change, negative = inhibition | Potency
NC(=S)N/N=C/c1ncc(C(F)(F)F)cc1Cl | -1.3% (inactive) | 
Cc1c(P(=S)(c2ccccc2)c2ccccc2)c2ccccc2n1C(=O)Cc1ccccc1 | -9.71% [at 50.9 µM] (inactive) | 
Cn1cc(P(=O)(c2ccccc2)c2ccccc2)c2ccccc21 | -17.3% [at 50.9 µM] (inactive) | 
COc1ccc(C2c3c(ncn(CCc4ccccc4)c3=N)Oc3ccc4ccccc4c32)cc1OC (stereo unspecified) | -81.6% [at 50.9 µM] (inactive) | 
COc1cccc(C2c3c(ncn(-c4ccccc4Cl)c3=N)Oc3ccc4ccccc4c32)c1 (stereo unspecified) |  | 5.52 µM (active)
COc1cccc(C2c3c(ncn(-c4cccc(Br)c4)c3=N)Oc3ccc4ccccc4c32)c1 (stereo unspecified) |  | 4.38 µM (active)
C(=N\Nc1nc(-c2ccccn2)nc2ccccc12)/c1ccccc1 | 1.74% (inactive) | 
O=C(/C=C/c1ccco1)NC(=S)Nc1nc(-c2ccc3ccccc3c2)cs1 | 4.33% (inactive) | 
COc1cccc(C2c3c(ncn(-c4ccc(C)cc4)c3=N)Oc3ccc4ccccc4c32)c1 (stereo unspecified) |  | 3.48 µM (active)
CCC(C)(CCN1CCOCC1)N(Cc1cc2ccccc2n(C)c1=O)C(=O)C1CCCCC1 (stereo unspecified) |  | 0.11 µM (active)
Cc1ccc(S(=O)(=O)Nc2cccc3ncccc23)s1 |  | 3.16 µM (active)
Cc1c(P(=S)(c2ccccc2)c2ccccc2)c2ccccc2n1CCc1ccccc1 | -13.2% [at 50.9 µM] (inactive) | 
COc1ccc(C2c3c(nc(Cc4ccccc4)[nH]c3=O)Oc3ccc4ccccc4c32)cc1OC (stereo unspecified) | 12.3% [at 50.9 µM] (inactive) | 
COc1cccc(C2c3c(ncn(-c4ccc(-c5ccccc5)cc4)c3=N)Oc3ccc4ccccc4c32)c1 (stereo unspecified) | -6.38% [at 50.9 µM] (inactive) | 
CC1(C)O[C@@H]2C[C@H]3[C@@H]4C[C@H](F)C5=CC(=O)CC[C@]5(C)[C@H]4[C@@H](O)C[C@]3(C)[C@]2(C(=O)CO)O1 | 34.2% (inactive) | 
COc1cccc(C2c3c(ncn(-c4ccc(C#N)cc4)c3=N)Oc3ccc4ccccc4c32)c1 (stereo unspecified) |  | 5.52 µM (active)

SMILES | activity change, negative = inhibition | Potency
CC1(C)Cc2c(c(N3CCOCC3)nc3sc4c(NCC5CCCO5)nnnc4c23)CS1 (stereo unspecified) | -40.4% (inactive) | 
COc1cccc(C2c3c(ncn(-c4cccnc4)c3=N)Oc3ccc4ccccc4c32)c1 (stereo unspecified) |  | 2.76 µM (active)
COc1cccc(C2c3c(ncn(-c4ccccc4Br)c3=N)Oc3ccc4ccccc4c32)c1 (stereo unspecified) |  | 5.52 µM (active)
COc1ccc(C2c3c(nc(CCCc4ccccc4)[nH]c3=O)Oc3ccc4ccccc4c32)cc1OC (stereo unspecified) | 11.2% [at 50.9 µM] (inactive) | 
COc1cccc(C2c3c(ncn(-c4ccccc4-c4ccccc4)c3=N)Oc3ccc4ccccc4c32)c1 (stereo unspecified) | -65.7% [at 50.9 µM] (inactive) | 
Cc1c(P(=S)(c2ccccc2)c2ccccc2)c2ccccc2n1C/C=C/c1ccccc1 | 62.1% [at 50.9 µM] (inactive) | 
COc1ccc(C2c3ccc4ccccc4c3Oc3ncn(CCN4CCOCC4)c(=N)c32)cc1OC (stereo unspecified) |  | 8.74 µM (active)
COc1ccc(C2c3c(n(CCc4ccccc4)cnc3=N)Oc3ccc4ccccc4c32)cc1OC (stereo unspecified) | -50.4% [at 50.9 µM] (inactive) | 
COc1cccc(C2c3c(ncn(Cc4cccs4)c3=N)Oc3ccc4ccccc4c32)c1 (stereo unspecified) |  | 3.48 µM (active)
CCOC(=O)c1cnc(-n2nc(C)cc2C)nc1NC1CCCC1 |  | 2.82 µM (active)
COc1cccc(C2c3c(ncn(-c4cccc(F)c4)c3=N)Oc3ccc4ccccc4c32)c1 (stereo unspecified) |  | 0.22 µM (active)
Cc1c(C(O)(c2ccccc2)c2ccccc2)[n+]2ccccc2n1C | -2.71% [at 50.9 µM] (inactive) | 
COc1cccc(C2c3c(ncn(-c4ccc(C(C)(C)C)cc4)c3=N)Oc3ccc4ccccc4c32)c1 (stereo unspecified) |  | 5.52 µM (active)
COc1cccc(C2c3c(ncn(-c4cccc(C)c4)c3=N)Oc3ccc4ccccc4c32)c1 (stereo unspecified) |  | 4.38 µM (active)
Cc1nnc(NC(=O)c2cccc(S(=O)(=O)N3CCc4ccccc43)c2)s1 | 23.8% (inactive) | 
